Data from the supplement of paper PMC11732987, “Enantioselective OTUD7B fragment discovery through chemoproteomics screening and high-throughput optimisation” (Communications Chemistry, 2025).

Key:
Assay in all cases: log2 ratio of Biotin-Ahx-Ub-VS probe labelling (fragment/DMSO); higher = less target engagement (more negative = stronger competition), active = hit call of the paper (q ≤ 0.05, log2 ratio ≤ -1)
Details in all cases: compound concentration: 200 uM; treatment time: 3 h
[1] = biological target: T1, USP42 (UniProt Q9H9J4)
T1 sequence (whole entry): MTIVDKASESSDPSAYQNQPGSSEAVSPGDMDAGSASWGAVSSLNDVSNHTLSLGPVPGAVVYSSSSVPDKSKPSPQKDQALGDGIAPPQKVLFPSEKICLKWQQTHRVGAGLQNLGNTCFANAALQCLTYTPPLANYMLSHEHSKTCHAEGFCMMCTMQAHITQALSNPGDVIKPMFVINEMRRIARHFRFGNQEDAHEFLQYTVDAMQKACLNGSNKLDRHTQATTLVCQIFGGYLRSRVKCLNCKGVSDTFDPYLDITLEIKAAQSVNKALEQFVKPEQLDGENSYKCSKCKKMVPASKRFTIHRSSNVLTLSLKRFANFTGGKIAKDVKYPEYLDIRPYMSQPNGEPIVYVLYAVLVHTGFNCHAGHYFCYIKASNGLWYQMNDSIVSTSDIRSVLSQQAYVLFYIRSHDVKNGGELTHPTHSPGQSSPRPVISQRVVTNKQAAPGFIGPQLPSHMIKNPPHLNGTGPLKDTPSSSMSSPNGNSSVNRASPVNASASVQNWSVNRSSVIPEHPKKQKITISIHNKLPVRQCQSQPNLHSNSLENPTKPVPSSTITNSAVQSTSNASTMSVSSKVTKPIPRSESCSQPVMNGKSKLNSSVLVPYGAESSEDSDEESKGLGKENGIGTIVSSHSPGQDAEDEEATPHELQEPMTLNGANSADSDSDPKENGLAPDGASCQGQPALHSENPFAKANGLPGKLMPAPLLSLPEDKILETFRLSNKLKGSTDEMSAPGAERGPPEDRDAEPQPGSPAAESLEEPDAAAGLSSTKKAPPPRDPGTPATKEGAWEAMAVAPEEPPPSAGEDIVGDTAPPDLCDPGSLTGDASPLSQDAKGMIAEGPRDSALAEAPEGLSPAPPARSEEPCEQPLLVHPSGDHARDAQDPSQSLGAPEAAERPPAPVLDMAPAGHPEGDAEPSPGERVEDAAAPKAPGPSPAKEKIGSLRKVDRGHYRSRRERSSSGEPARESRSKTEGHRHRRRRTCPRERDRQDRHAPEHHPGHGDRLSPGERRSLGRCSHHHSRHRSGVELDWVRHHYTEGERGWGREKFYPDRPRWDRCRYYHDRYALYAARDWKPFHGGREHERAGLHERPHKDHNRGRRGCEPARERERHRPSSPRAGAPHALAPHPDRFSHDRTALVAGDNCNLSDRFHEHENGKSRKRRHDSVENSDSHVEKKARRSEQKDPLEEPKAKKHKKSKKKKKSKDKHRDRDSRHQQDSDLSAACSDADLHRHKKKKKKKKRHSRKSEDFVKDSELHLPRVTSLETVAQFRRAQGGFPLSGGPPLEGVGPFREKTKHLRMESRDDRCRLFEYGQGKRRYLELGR
Outline: (§1)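 HEK293T lysate (495 µg per sample, in Tris/CHAPS/IGEPAL buffer with protease inhibitors) was treated in triplicate with fragment at 200 µM or with DMSO for 3 h. It was then treated with Biotin-Ahx-Ub-VS (0.5 µM final) for 1 h. Labelled DUBs were NeutrAvidin-enriched, digested with LysC and trypsin, and run by diaPASEF LC-MS/MS. Spectronaut label-free quantities were global-median-normalised. Values are average log2 ratios fragment/DMSO by unpaired t-test, using proteins with ≥2 unique peptides.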

[2] = biological target: USP46 (UniProt P62068)
Outline: as §1

[3] = biological target: T2, USP47 (UniProt Q96K76)
T2 sequence (whole entry): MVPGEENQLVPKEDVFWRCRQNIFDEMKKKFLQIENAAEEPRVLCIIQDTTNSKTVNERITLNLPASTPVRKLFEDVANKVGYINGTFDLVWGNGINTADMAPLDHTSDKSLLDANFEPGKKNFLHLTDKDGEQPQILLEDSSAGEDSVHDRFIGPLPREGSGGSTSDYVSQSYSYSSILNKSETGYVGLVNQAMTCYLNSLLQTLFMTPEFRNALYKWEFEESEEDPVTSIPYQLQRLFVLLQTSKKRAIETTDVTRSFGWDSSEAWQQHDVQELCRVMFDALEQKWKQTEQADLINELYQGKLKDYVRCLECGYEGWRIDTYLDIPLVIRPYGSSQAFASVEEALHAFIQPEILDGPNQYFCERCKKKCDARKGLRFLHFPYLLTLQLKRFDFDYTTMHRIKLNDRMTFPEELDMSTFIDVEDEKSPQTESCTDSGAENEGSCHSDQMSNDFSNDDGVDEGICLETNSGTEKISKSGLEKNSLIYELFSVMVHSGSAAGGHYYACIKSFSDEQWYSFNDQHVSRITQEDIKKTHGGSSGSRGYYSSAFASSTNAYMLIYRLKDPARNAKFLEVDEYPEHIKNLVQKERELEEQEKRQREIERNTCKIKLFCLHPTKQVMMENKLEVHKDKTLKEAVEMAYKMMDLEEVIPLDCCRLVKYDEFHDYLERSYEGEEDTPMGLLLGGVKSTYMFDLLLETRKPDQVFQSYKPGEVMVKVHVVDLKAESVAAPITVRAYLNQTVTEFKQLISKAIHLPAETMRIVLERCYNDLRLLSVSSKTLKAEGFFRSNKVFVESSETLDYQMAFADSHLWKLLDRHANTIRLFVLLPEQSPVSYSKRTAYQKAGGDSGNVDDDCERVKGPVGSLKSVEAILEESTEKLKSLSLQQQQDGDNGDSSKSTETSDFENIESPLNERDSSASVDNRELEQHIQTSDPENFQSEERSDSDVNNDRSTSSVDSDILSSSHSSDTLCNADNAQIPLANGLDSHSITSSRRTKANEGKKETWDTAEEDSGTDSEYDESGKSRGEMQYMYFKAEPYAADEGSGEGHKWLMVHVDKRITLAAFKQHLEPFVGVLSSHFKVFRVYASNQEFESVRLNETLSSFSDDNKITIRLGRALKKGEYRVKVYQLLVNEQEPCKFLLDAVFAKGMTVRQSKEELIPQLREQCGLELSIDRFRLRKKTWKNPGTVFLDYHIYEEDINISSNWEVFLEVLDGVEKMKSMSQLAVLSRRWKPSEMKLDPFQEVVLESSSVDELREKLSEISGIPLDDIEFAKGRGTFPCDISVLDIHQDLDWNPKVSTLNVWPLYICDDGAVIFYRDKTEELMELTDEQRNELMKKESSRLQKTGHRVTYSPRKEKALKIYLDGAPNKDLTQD
Outline: as §1

[4] = biological target: T3, USP48 (UniProt Q86UV5)
T3 sequence (whole entry): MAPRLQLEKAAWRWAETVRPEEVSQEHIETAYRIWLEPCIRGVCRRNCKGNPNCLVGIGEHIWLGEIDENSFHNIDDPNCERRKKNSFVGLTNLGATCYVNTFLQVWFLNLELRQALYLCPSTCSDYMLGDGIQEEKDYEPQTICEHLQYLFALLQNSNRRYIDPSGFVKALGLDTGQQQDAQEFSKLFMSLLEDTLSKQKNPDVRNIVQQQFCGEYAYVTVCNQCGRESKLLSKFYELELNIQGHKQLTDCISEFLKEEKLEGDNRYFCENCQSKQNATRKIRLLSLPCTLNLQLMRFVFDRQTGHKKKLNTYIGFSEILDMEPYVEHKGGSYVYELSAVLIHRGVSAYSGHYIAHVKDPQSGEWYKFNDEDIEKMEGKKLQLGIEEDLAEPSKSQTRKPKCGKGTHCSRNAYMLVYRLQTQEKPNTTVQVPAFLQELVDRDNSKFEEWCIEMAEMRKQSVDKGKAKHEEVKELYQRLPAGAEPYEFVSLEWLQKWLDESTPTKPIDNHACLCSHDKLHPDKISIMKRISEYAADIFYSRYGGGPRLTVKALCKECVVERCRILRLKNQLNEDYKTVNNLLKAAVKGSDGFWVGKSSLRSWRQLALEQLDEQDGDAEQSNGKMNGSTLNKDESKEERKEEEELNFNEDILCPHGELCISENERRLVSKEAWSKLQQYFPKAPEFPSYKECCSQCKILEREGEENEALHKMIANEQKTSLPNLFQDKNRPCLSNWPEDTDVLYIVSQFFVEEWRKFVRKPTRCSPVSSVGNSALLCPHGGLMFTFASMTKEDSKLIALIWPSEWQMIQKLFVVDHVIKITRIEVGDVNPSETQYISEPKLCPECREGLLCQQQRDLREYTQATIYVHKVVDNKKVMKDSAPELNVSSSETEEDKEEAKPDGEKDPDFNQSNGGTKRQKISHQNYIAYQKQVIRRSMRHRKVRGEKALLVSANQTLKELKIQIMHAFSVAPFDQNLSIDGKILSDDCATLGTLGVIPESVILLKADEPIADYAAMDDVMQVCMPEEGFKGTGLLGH
Outline: as §1

[5] = biological target: T4, USP5 (UniProt P45974)
T4 sequence (whole entry): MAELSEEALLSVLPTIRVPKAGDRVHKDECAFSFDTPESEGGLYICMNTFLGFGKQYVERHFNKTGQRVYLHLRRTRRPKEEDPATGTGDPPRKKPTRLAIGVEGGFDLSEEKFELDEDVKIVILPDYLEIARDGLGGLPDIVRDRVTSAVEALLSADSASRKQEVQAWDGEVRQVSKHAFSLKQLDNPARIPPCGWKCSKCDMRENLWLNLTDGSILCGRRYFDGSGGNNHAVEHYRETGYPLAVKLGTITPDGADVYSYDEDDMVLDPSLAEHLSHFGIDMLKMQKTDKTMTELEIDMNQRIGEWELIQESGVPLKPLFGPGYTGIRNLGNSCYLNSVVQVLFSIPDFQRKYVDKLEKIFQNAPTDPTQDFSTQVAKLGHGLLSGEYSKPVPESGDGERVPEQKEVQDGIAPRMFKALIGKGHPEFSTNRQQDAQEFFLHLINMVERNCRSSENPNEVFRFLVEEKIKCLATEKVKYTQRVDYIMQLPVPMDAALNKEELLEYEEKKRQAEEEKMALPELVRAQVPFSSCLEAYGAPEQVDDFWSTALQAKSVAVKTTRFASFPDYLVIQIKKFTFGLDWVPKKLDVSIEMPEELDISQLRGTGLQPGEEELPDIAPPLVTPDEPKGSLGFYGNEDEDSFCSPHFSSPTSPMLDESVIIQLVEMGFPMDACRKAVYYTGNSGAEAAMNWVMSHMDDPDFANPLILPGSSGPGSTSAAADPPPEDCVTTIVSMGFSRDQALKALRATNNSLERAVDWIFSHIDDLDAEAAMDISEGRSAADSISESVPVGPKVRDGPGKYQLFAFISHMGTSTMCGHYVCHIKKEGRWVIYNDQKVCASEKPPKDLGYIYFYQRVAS
Outline: as §1

[6] = biological target: USP54 (UniProt Q70EL1)
Outline: as §1

[7] = biological target: USP7 (UniProt Q93009)
Outline: as §1

[8] = biological target: T5, USP8 (UniProt P40818)
T5 sequence (whole entry): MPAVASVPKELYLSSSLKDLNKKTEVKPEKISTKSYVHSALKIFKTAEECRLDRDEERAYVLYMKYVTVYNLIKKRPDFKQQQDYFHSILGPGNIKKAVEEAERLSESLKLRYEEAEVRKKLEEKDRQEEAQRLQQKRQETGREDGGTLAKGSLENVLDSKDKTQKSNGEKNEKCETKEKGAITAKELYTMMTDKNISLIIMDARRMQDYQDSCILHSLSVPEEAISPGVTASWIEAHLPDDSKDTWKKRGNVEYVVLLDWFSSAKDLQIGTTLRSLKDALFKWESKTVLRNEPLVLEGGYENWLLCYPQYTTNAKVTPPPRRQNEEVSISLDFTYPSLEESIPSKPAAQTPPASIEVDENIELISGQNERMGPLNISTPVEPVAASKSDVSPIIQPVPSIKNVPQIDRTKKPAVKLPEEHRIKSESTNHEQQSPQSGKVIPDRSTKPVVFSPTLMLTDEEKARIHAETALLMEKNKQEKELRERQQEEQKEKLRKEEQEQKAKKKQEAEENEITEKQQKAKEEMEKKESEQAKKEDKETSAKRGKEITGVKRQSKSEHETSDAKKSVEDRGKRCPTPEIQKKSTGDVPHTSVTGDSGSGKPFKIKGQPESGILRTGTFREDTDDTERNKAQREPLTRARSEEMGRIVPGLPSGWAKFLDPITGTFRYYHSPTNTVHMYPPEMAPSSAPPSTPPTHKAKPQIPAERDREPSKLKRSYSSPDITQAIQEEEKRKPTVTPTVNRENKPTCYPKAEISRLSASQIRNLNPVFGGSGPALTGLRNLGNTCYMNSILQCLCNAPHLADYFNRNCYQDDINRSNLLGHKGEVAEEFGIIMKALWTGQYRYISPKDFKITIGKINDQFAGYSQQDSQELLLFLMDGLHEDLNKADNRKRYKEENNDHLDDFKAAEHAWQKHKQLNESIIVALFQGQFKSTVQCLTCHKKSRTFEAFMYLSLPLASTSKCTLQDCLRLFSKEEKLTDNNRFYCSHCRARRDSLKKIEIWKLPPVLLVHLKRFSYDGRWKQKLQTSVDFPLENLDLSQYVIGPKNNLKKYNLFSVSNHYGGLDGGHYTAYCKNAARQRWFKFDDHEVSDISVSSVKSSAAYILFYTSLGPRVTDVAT
Outline: as §1

Measured: log2 ratio of Biotin-Ahx-Ub-VS probe labelling

USP54, sequence (Q70EL1 whole entry): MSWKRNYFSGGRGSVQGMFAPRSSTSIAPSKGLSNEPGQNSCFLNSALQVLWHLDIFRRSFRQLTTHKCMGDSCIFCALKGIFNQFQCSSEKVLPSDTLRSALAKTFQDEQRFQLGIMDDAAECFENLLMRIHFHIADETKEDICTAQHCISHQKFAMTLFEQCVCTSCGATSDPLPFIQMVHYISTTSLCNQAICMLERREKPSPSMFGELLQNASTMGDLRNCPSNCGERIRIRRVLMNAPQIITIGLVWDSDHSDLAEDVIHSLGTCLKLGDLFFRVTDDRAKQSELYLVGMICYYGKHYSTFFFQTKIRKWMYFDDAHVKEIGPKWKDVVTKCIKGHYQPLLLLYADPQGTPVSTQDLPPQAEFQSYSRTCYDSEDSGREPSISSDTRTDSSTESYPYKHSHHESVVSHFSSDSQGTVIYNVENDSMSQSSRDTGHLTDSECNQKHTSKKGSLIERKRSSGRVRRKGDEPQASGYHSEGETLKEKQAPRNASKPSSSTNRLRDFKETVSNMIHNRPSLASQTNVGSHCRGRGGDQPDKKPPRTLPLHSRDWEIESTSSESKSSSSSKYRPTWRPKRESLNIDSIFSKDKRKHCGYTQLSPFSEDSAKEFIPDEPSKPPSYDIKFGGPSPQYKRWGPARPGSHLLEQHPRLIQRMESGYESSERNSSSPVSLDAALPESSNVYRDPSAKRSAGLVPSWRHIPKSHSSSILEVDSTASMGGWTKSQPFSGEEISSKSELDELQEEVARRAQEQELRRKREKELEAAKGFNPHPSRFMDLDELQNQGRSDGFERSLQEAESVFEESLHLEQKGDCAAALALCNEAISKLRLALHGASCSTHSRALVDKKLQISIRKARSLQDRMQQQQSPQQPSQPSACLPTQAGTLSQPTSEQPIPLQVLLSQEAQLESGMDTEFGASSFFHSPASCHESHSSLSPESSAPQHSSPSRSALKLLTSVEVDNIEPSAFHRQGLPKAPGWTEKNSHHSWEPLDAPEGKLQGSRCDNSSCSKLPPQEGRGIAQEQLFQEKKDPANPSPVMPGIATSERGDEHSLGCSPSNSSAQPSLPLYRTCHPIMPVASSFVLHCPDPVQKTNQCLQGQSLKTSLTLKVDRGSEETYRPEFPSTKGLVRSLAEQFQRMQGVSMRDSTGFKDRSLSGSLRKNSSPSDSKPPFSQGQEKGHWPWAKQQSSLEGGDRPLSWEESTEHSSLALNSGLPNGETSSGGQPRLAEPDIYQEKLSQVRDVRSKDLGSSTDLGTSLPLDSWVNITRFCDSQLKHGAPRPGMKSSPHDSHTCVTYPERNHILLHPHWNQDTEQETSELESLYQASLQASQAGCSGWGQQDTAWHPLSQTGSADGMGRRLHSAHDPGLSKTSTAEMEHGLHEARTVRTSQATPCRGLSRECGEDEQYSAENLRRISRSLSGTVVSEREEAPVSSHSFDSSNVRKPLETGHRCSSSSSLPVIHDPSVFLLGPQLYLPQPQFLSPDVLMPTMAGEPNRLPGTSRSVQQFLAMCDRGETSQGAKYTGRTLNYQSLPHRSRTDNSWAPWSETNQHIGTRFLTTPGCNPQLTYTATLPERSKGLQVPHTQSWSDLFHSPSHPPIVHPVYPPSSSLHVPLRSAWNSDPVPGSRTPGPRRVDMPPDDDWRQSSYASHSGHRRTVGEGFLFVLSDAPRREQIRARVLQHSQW
USP46, sequence (P62068 whole entry): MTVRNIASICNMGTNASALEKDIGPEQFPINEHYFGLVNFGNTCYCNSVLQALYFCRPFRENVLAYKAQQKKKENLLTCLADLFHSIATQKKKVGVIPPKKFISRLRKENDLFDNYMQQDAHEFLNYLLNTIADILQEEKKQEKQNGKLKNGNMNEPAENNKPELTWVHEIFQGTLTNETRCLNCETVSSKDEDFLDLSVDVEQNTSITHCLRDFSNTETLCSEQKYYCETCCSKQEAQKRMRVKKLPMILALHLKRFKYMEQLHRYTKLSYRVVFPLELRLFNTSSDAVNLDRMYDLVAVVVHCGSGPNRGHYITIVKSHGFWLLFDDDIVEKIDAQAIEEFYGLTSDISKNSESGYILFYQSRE
USP7, sequence (Q93009 whole entry, looked up): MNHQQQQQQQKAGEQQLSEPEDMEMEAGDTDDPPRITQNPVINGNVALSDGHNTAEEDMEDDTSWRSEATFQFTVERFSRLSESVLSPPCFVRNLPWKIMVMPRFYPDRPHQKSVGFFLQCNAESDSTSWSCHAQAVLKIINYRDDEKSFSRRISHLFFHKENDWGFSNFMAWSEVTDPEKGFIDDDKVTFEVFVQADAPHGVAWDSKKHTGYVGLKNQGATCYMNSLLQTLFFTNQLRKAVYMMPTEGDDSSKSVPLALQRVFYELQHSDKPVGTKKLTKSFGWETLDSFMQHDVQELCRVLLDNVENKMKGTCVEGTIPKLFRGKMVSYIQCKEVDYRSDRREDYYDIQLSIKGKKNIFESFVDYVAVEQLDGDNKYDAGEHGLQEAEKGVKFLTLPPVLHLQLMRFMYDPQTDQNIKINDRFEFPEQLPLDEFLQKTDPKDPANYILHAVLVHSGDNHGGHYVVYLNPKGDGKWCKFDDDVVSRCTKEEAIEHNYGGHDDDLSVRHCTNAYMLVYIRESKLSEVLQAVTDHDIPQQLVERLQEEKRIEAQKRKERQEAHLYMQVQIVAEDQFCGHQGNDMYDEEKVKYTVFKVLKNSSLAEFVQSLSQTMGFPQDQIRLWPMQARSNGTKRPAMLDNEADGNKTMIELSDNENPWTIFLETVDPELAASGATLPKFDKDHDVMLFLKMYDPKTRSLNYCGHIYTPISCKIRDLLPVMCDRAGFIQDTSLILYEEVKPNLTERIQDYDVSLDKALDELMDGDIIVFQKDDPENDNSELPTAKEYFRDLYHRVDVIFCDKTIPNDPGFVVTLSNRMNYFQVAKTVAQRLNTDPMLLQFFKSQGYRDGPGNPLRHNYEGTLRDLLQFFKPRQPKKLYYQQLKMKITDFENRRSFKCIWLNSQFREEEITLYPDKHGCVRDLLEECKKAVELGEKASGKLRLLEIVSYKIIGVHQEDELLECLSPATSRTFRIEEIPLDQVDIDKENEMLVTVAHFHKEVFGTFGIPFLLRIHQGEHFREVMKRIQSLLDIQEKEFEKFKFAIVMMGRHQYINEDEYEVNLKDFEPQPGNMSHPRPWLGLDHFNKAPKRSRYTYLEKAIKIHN

Cc1ccc(-c2nnc(C)[nH]2)c(NC(=O)CCl)c1
inactive: [1] 0.00752 | [2] 0.277 | [3] -0.177 | [4] -0.239 | [5] 0.0867 | [6] -0.227 | [7] -0.138 | [8] 0.112
